Test results published in PubChem BioAssay AID1159580 (chemical genetic matrix, 2015).
Values joined by “and” are separate entries in the source; they are usually repeats but may differ in a detail not shown here. Identical values can stand only once. Hit rate of the full screen: of about 5,500 compounds, about 2,000 (36%) were called active. About 18% were inconclusive and are not listed. Cut-off read from the data, not from the text of the source: active = normalized growth mostly below about 0.91 (no sharp cut-off); inconclusive = no clear call, values can overlap the other calls; inactive = mostly above about 0.92. Some of the results follow.

Experiment: chemical genetic growth profiling, strain panel (AID 1159580);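 note: tested at 20 µM; growth read once vehicle control cultures reached saturation at 30 °C; 1 = growth at the plate median or of vehicle wells; lower values mean less growth of the strain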
Conditions: S. cerevisiae deletion strains, growth OD

Measured: normalized growth

CC(N)C(=O)OC(C)(C)Cc1ccc(Cl)cc1 (stereo unspecified)
inactive: locus YAL013W, strain DEP1, active compounds read low 0.986 and 1.01 | locus YAL021C, strain ccr4, active compounds read low 1.03 | locus YAL026C, strain drs2, active compounds read low 1.03 | locus YAL030W, strain snc1, active compounds read low 1.01 | locus YAL040C, strain CLN3, active compounds read low 1 | locus YBL061C, strain skt5, active compounds read low 1.02 | locus YBR009C, strain hhf1, active compounds read low 1.06 | locus YBR021W, strain FUR4, active compounds read low 0.943 | locus YBR023C, strain chs3, active compounds read low 1.02 | locus YBR171W, strain sec66, active compounds read low 1.02 | locus YBR229C, strain ROT2, active compounds read low 0.957 | locus YBR231C, strain swc5, active compounds read low 1.01 | locus YBR279W, strain paf1, active compounds read low 1.01 | locus YCL011C, strain gbp2, active compounds read low 1.01 | locus YCL016C, strain dcc1, active compounds read low 1.01 | locus YCL029C, strain bik1, active compounds read low 0.987 | locus YCL061C, strain MRC1 (second series), active compounds read low 0.995 | locus YCL061C, strain MRC1, active compounds read low 1.02 | locus YCL069W, strain vba3, active compounds read low 1.01 | locus YCR088W, strain abp1, active compounds read low 1.01 | locus YDL005C, strain med2, active compounds read low 1.03 | locus YDL035C, strain GPR1, active compounds read low 0.98 | locus YDL040C, strain nat1, active compounds read low 1 | locus YDL074C, strain BRE1, active compounds read low 0.988 | locus YDL101C, strain DUN1, active compounds read low 0.983 | locus YDL134C, strain PPH21, active compounds read low 0.984 | locus YDL185W, strain tfp1, active compounds read low 0.996 | locus YDL192W, strain arf1, active compounds read low 0.983 | locus YDR001C, strain nth1, active compounds read low 1.02 | locus YDR069C, strain doa4, active compounds read low 1.03 | locus YDR101C, strain arx1, active compounds read low 0.983 | locus YDR137W, strain rgp1, active compounds read low 1.05 | locus YDR150W, strain NUM1, active compounds read low 0.96 | locus YDR159W, strain sac3, active compounds read low 1.01 | locus YDR162C, strain NBP2, active compounds read low 0.985 | locus YDR195W, strain ref2 0.97 | locus YDR297W, strain sur2, active compounds read low 1.01 | locus YDR318W, strain mcm21, active compounds read low 0.996 | locus YDR334W, strain swr1, active compounds read low 1.02 | locus YDR335W, strain msn5, active compounds read low 1.02 | locus YDR363W, strain ESC2, active compounds read low 0.999 | locus YDR388W, active compounds read low 0.989 | locus YDR392W, strain spt3, active compounds read low 1.03 | locus YDR502C, strain sam2, active compounds read low 0.991 | locus YEL003W, strain gim4, active compounds read low 1.01 | locus YEL037C, strain rad23, active compounds read low 1.01 | locus YEL061C, strain CIN8 (second series), active compounds read low 1.02 | locus YEL061C, strain CIN8, active compounds read low 0.977 | locus YER002W, strain NOP16, active compounds read low 1.02 | locus YER015W, strain faa2, active compounds read low 1.01 | locus YER016W, strain bim1, active compounds read low 1.01 | locus YER110C, active compounds read low 0.972 | locus YER111C, strain swi4, active compounds read low 1.03 | locus YER155C, strain BEM2 (second series), active compounds read low 0.996 | locus YER155C, strain BEM2, active compounds read low 1 | locus YER167W, strain BCK2, active compounds read low 1.01 | locus YFR010W, strain ubp6, active compounds read low 1.03 | locus YGL078C, strain dbp3, active compounds read low 0.983 | locus YGL086W, strain mad1, active compounds read low 0.975 | locus YGL167C, strain pmr1, active compounds read low 1.01 | locus YGL173C, strain kem1, active compounds read low 1.04 | locus YGL227W, strain vid30, active compounds read low 1.01 | locus YGL240W, strain doc1, active compounds read low 1.02 | locus YGL248W, strain PDE1, active compounds read low 0.984 | locus YGL253W, strain hxk2, active compounds read low 1.01 | locus YGR078C, strain PAC10, active compounds read low 0.982 | locus YGR135W, strain pre9, active compounds read low 0.994 | locus YGR229C, strain SMI1, active compounds read low 0.996 | locus YGR252W, strain gcn5, active compounds read low 0.882 | locus YHR013C, strain ard1, active compounds read low 1.04 | locus YHR027C, strain rpn1, active compounds read low 1.01 | locus YHR030C, strain SLT2, active compounds read low 0.982 and 1.03 | locus YHR079C, strain IRE1 (second series), active compounds read low 0.994 | locus YHR079C, strain IRE1, active compounds read low 1.03 | locus YHR094C, strain hxt1, active compounds read low 0.995 | locus YHR129C, strain ARP1, active compounds read low 0.997 | locus YHR142W, strain chs7, active compounds read low 1.04 | locus YHR200W, strain rpn10, active compounds read low 0.987 | locus YIL066C, strain RNR3, active compounds read low 0.965 | locus YIL073C, strain SPO22, active compounds read low 1.02 | locus YIL125W, strain kgd1, active compounds read low 0.984 | locus YIR030C, strain dcg1, active compounds read low 0.977 | locus YJL092W, strain hpr5, active compounds read low 1.02 | locus YJL095W, strain BCK1 (second series), active compounds read low 1 | locus YJL095W, strain BCK1, active compounds read low 1.02 and 1.01 | locus YJL115W, strain asf1, active compounds read low 1.02 | locus YJL129C, strain trk1, active compounds read low 1.03 | locus YJL134W, strain LCB3, active compounds read low 0.983 | locus YJL154C, strain vps35, active compounds read low 1.01 | locus YJL164C, strain tpk1, active compounds read low 1.03 | locus YJL166W, strain qcr8, active compounds read low 1.04 | locus YJL168C, strain set2, active compounds read low 0.989 | locus YJL187C, strain SWE1 (second series), active compounds read low 0.978 | locus YJL187C, strain SWE1, active compounds read low 1.01 | locus YJR043C, strain POL32, active compounds read low 1.02 | locus YJR066W, strain TOR1, active compounds read low 0.971
